# PubChem BioAssay AID624330 (Southern Research Specialized Biocontainment Screening …, 2012)
# The whole screen tested about 340,000 compounds, of which about 2,100 (0.62%) were called active.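 How the source made its calls: active means first-screen hits whose inhibition reached a set limit at any dose in the follow-up dose series; inconclusive means inhibition above the set first-screen limit but never retested; inactive means the rest.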 These entries were drawn from the full list. Measured potencies and affinities stand elsewhere.
# Target: Rac GTPase-activating protein 1 (Homo sapiens) (UniProt Q9H0H5)
# Experiment: MgcRacGAP GTPase-activating activity inhibitors, confirmation, biochemical, ADP Hunter fluorescence, primary and confirmatory (AID 624330);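 further: fluorescence reports GDP produced by GAP-driven GTP hydrolysis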
# Conditions: MgcRacGAP-stimulated Rac1 GTP hydrolysis, at 30 µM, hits give high values, GST-tagged Rac1 F28L mutant substrate
# Sequence of Rac GTPase-activating protein 1 (Homo sapiens) (Q9H0H5 whole entry, looked up): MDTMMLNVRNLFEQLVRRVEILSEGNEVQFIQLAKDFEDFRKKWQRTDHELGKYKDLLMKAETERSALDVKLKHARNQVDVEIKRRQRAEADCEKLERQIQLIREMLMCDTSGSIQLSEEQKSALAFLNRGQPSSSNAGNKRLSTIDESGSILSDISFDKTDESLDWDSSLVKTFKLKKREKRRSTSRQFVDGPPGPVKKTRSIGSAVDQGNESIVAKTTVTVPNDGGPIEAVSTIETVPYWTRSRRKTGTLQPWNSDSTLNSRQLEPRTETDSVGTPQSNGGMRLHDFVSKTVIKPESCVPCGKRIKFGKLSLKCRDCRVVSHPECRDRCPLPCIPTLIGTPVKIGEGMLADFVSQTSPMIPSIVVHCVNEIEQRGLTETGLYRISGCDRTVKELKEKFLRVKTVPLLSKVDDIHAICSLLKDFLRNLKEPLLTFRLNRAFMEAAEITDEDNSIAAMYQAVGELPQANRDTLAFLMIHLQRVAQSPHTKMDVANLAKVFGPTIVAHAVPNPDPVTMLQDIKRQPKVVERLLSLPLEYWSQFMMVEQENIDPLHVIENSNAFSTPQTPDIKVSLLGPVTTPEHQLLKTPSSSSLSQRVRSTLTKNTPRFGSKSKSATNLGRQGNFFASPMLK
row,Compound,inhibition
1,COCCNC(=O)c1cc2c(=O)[nH]c3ccccc3c2s1,6.07% (inactive)
2,CCOc1ccc(/C=N/Nc2ccc(C(F)(F)F)cc2[N+](=O)[O-])cc1O,13.1% (inactive)
3,O=C(CCc1nc2ccccc2c(=O)[nH]1)Nc1ccc(F)c([N+](=O)[O-])c1,2.61% (inactive)
4,Clc1ccc(C2=Nc3cc(Cl)ccc3OC2)cc1,12.9% (inactive)
5,CCC1=Nc2cc(C(=O)O)ccc2Sc2ccc(Cl)cc21,6.46% (inactive)
6,CCOc1ccc2nc(SCC(=O)NCc3ccc(OC)cc3)[nH]c2c1,6.56% (inactive)
7,Cc1ccc2c(c1)N(C(=O)CCC(=O)N1CCN(c3ccccc3)CC1)CCO2,11.2% (inactive)
8,COc1ccc(/C=N/NC(=O)CNC(=O)C2COc3ccccc3O2)cc1OC (stereo not drawn),6.43% (inactive)
9,O=C(CNC(=O)C1COc2ccccc2O1)N/N=C\c1cccc(O)c1 (stereo not drawn),3.96% (inactive)
10,CCN(CC)c1ccc(/C=N/NC(=O)CNC(=O)C2COc3ccccc3O2)c(O)c1 (stereo not drawn),5% (inactive)
11,COc1ccc(/C=N\NC(=O)CNC(=O)C2COc3ccccc3O2)cc1[N+](=O)[O-] (stereo not drawn),5.39% (inactive)
12,CCOC(=O)N1CCN(C(=O)COC(=O)c2cc(C)ccc2C)CC1,-2.55% (inactive)
13,CCOc1ccccc1NC(=O)CN(c1ccc(C)cc1)S(=O)(=O)c1c(C)n[nH]c1C,0.88% (inactive)
14,Cc1cc(C(=O)O)ccc1NCc1ccncc1,7.32% (inactive)
15,COCCN(CC(=O)NC1CCCCC1)C(=O)CCCC(=O)Nc1ccccn1,-5.13% (inactive)
16,COC(=O)c1ccc(C(=O)OC)c(NC(=S)N2CCCCC2C)c1 (stereo not drawn),8.35% (inactive)
17,O=C(CN1CCN(c2ccc(F)cc2)CC1)NC(=O)NCc1ccco1,-4.47% (inactive)
18,COc1ccc(N2CCN(CC(=O)Nc3ccc(C)cc3Br)CC2)cc1,-18.4% (inactive)
19,Cc1ccc(NC(=O)NC(=O)CN2CCC(C(N)=O)CC2)c(C)c1,-2.71% (inactive)
20,O=C(CN1CCN(c2ccccc2)CC1)NC(=O)NCc1ccco1,5.31% (inactive)

row,Compound,inhibition
1,Cc1ccccc1NC(=O)c1ccccc1NC(=O)c1ccco1,4.69% (inactive)
2,Cn1cccc1C(=O)OCc1ccc(F)cc1,5.26% (inactive)
3,Cc1ccn2c(C(=O)N/N=C/c3ccc(Cl)cc3)c(C)nc2c1,8.94% (inactive)
4,COc1ccc(/C=N/NC(=O)c2c(C)nc3ccccn23)cc1[N+](=O)[O-],0.27% (inactive)
5,COc1ccc(OC)c(/C=N\NC(=O)c2c(C)nc3cc(C)ccn23)c1,-1.68% (inactive)
6,Cc1nc2ccccn2c1C(=O)N/N=C/c1ccc(F)cc1,6.23% (inactive)
7,CN(CC1CCOCC1)C(=O)CC1C(=O)NCCN1Cc1cccc(Oc2ccccc2)c1 (stereo not drawn),-8.59% (inactive)
8,O=C(CSc1nnc(CNC(=O)c2c(F)cccc2F)o1)NCCc1ccccc1,6.85% (inactive)
9,CCN1C(=O)[C@@H]2[C@H](C1=O)[C@@H]1C(=O)Nc3ccccc3C(=O)N1[C@@H]2c1ccc(OC)cc1,3.37% (inactive)
10,O=C(Nc1ccccc1C(=O)NCCc1ccccc1)c1cnccn1,8.13% (inactive)
11,N#Cc1cc(-c2ccccc2)cnc1Sc1ccccc1,-2.07% (inactive)
12,CCN(CC)CCCNC(=O)Cc1c(C(=O)O)n(C)c2ccccc12,7.17% (inactive)
13,CC(=O)c1ccc(N2CCN(CC(O)COC(c3ccccc3)c3ccccc3C)CC2)cc1 (stereo not drawn),12.8% (inactive)
14,CCOC(=O)N1CCN(CC(c2ccccc2)c2ccccc2)CC1,20.9% (inactive)
15,c1ccc(C(CN2CCOCC2)c2ccccc2)cc1,14.5% (inactive)
16,OC(COC(c1ccccc1)c1ccccc1)CN1CCCCC1 (stereo not drawn),6.55% (inactive)
17,CCN1CCN(CC(O)COC(c2ccccc2)c2ccccc2)CC1 (stereo not drawn),0.21% (inactive)
18,Cc1ccccc1C(OCC(O)CN1CCC(C(N)=O)CC1)c1ccccc1 (stereo not drawn),6.34% (inactive)
19,Cc1nnsc1C(=O)Nc1ccc(S(=O)(=O)N2CCCC(C)C2)cc1 (stereo not drawn),-21.6% (inactive)
20,Cc1cc([N+](=O)[O-])nn1CC(=O)NCc1ccc(Cl)cc1,0.89% (inactive)

row,Compound,inhibition
1,COC(=O)Cc1c(OC)ccn(CCc2c[nH]c3ccccc23)c1=O,8.25% (inactive)
2,CN1C(=O)C(C)(C)c2cc(S(=O)(=O)N3CCCC(C(=O)NCc4ccc(F)cc4)C3)ccc21 (stereo not drawn),17.2% (inactive)
3,CCC(CC)C(=O)Nc1ccc(C(=O)Nc2cc(C)on2)cc1,5% (inactive)
4,COc1ccc(CNC(=O)C(=O)NCC2OCCCN2S(=O)(=O)c2cccs2)cc1 (stereo not drawn),8.22% (inactive)
5,COc1cc(C2Nn3c(nnc3-c3ccccc3OC)S2)ccc1O (stereo not drawn),3.42% (inactive)
6,N#CC1=C(N)OC(c2ccccc2)=C(C#N)C1c1ccc2c(c1)OCO2 (stereo not drawn),-0.39% (inactive)
7,CC(C)Cc1ccc(C(=O)NCCOc2ccccc2)o1,5.6% (inactive)
8,CNC(=O)c1c(NC(=O)c2ccc(S(=O)(=O)N3CC(C)OC(C)C3)cc2)sc2c1CCN(C(C)C)C2 (stereo not drawn),11.2% (inactive)
9,Cc1ccc(C(=O)NCC(=O)Nc2ncccc2C)s1,-8.48% (inactive)
10,Cc1ccc(C(=O)Nc2ccncc2)cc1S(=O)(=O)N1CCOCC1,5.06% (inactive)
11,CCOc1ccc(CCN2C(=S)N([C@@H](CC(C)C)CN3CCCC3CN3C(=S)NC[C@@H]3Cc3ccc(O)cc3)C[C@@H]2Cc2ccccc2)cc1 (stereo partly drawn),-2.29% (inactive)
12,C[C@H](CO)N1C[C@H](C)[C@@H](CN(C)C(=O)c2ccccc2)OCc2cnnn2CCCC1=O,16.3% (inactive)
13,Oc1ccccc1N=Cc1ccc[nH]1,16.7% (inactive)
14,O=C(Nc1ccccc1O)c1ccc([N+](=O)[O-])cc1,6.91% (inactive)
15,O=C(CN1CCOCC1)Nc1ccc(-c2nc3ccccc3[nH]2)cc1,10.7% (inactive)
16,CC(C)C[C@@H](C(=O)O)N(Cc1cccc(CN([C@@H](CC(C)C)C(=O)O)S(C)(=O)=O)c1)S(C)(=O)=O,9.29% (inactive)
17,CC1=C(C(=O)Nc2ccccc2C)C2(CCCC2)C(C(N)=O)C(=O)N1 (stereo not drawn),-3.29% (inactive)
18,CCOC(=O)c1cnc2c(-c3ccccc3)cnn2c1C,8.8% (inactive)
